In general, inhibition refers to the drop in the measured response relative to a control, in per cent.

Assay [1] deals with RAC-alpha serine/threonine-protein kinase (Homo sapiens) (UniProt P31749). The note with it: at 0.1 µM.
For assay [2] the target is unchanged. To be noted: at 1 µM.
For assay [3], the target named is RAC-beta serine/threonine-protein kinase (Homo sapiens) (UniProt P31751). To be noted: at 0.1 µM.
Assay [4] shares this target. To be noted: at 1 µM.
For assay [5], the target named is RAC-gamma serine/threonine-protein kinase (Homo sapiens) (UniProt Q9Y243). The note with it: at 0.1 µM.
The target is the same in assay [6]. To be noted: at 1 µM.
Assay [7] has as its target G protein-coupled receptor kinase 6 (Homo sapiens) (UniProt P43250). To be noted: at 0.1 µM.
Assay [8] shares this target. The note with it: at 1 µM.
Assay [9] has as its target T1, Rhodopsin kinase GRK7 (Homo sapiens) (UniProt Q8WTQ7).
T1 sequence (whole entry): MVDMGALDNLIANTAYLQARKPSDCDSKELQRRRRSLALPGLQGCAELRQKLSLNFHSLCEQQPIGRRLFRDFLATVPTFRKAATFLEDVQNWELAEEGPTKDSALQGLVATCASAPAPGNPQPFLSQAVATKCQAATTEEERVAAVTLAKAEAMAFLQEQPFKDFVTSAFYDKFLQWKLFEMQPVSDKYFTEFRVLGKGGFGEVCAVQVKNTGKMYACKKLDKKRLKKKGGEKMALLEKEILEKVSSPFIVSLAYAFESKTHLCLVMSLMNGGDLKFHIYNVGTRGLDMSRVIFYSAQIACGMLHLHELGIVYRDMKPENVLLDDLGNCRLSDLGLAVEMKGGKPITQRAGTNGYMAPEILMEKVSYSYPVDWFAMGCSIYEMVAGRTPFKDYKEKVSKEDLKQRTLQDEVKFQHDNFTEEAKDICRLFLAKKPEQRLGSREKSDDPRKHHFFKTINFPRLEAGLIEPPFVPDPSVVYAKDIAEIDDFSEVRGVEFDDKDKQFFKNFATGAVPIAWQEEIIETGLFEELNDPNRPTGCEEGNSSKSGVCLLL
To be noted: at 0.1 µM.

For assay [10], the target named is T1, Rhodopsin kinase GRK7 (Homo sapiens). To be noted: at 1 µM.
Assay [11] deals with Serine/threonine-protein kinase MRCK alpha (Homo sapiens) (UniProt Q5VT25). To be noted: at 0.1 µM.
Assay [12] has the same target. To be noted: at 1 µM.
Assay [13] concerns the target Serine/threonine-protein kinase MRCK beta (Homo sapiens) (UniProt Q9Y5S2). To be noted: at 0.1 µM.
For assay [14] the target is unchanged. To be noted: at 1 µM.
Assay [15] concerns the target Ribosomal protein S6 kinase alpha-5 (Homo sapiens) (UniProt O75582). The note with it: at 0.1 µM.
The target is the same in assay [16]. The note with it: at 1 µM.
Assay [17] deals with Ribosomal protein S6 kinase alpha-4 (Homo sapiens) (UniProt O75676). The note with it: at 0.1 µM.
Assay [18] has the same target. To be noted: at 1 µM.
Assay [19] has as its target Ribosomal protein S6 kinase beta-1 (Homo sapiens) (UniProt P23443). The note with it: at 0.1 µM.
Assay [20] shares this target. To be noted: at 1 µM.

Sequence of RAC-alpha serine/threonine-protein kinase (Homo sapiens) (P31749 whole entry): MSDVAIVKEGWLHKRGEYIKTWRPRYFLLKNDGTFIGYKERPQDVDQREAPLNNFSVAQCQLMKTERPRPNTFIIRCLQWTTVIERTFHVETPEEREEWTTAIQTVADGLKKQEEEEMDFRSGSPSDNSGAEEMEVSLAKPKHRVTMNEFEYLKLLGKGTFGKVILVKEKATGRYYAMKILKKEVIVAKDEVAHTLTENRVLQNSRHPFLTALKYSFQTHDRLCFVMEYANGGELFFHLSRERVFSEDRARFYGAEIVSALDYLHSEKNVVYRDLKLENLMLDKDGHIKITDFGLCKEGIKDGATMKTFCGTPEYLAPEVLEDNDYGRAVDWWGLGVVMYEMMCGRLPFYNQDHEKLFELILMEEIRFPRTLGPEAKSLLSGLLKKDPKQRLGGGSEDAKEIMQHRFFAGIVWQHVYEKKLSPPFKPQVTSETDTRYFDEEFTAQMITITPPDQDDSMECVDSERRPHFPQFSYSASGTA
Sequence of Ribosomal protein S6 kinase alpha-5 (Homo sapiens) (O75582 whole entry, looked up): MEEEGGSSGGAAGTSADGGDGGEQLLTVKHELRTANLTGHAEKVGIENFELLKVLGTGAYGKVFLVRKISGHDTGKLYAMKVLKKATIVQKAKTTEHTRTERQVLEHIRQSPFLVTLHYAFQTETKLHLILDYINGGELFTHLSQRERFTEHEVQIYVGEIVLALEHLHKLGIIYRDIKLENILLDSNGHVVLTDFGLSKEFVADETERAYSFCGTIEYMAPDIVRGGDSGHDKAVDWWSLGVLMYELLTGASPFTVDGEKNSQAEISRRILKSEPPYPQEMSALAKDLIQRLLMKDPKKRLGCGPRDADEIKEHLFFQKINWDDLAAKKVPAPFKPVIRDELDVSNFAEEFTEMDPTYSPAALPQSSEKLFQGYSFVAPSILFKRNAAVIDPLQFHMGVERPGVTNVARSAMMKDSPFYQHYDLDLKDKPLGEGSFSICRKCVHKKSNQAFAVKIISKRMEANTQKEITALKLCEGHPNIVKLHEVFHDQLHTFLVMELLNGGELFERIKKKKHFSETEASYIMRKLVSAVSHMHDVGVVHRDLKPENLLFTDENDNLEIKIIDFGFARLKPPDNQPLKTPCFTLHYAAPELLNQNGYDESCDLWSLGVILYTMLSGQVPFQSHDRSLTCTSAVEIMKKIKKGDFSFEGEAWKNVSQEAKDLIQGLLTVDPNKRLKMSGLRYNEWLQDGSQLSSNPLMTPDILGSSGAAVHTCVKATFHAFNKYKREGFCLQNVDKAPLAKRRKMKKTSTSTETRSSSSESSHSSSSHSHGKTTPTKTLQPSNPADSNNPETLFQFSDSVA
Sequence of Ribosomal protein S6 kinase beta-1 (Homo sapiens) (P23443 whole entry, looked up): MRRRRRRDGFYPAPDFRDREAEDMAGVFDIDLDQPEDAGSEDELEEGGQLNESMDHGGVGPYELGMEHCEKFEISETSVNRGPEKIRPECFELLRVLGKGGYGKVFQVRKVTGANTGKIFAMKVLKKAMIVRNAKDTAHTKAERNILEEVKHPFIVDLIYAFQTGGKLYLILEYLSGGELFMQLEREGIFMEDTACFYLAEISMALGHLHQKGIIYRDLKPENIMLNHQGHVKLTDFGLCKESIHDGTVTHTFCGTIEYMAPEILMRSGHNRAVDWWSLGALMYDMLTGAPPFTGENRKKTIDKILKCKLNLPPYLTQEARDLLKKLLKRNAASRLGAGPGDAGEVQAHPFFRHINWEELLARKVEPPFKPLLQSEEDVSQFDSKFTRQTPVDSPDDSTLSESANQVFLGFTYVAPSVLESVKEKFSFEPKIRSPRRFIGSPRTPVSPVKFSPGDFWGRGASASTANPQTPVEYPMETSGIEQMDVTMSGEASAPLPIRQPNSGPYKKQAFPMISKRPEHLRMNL
Sequence of Ribosomal protein S6 kinase alpha-4 (Homo sapiens) (O75676 whole entry, looked up): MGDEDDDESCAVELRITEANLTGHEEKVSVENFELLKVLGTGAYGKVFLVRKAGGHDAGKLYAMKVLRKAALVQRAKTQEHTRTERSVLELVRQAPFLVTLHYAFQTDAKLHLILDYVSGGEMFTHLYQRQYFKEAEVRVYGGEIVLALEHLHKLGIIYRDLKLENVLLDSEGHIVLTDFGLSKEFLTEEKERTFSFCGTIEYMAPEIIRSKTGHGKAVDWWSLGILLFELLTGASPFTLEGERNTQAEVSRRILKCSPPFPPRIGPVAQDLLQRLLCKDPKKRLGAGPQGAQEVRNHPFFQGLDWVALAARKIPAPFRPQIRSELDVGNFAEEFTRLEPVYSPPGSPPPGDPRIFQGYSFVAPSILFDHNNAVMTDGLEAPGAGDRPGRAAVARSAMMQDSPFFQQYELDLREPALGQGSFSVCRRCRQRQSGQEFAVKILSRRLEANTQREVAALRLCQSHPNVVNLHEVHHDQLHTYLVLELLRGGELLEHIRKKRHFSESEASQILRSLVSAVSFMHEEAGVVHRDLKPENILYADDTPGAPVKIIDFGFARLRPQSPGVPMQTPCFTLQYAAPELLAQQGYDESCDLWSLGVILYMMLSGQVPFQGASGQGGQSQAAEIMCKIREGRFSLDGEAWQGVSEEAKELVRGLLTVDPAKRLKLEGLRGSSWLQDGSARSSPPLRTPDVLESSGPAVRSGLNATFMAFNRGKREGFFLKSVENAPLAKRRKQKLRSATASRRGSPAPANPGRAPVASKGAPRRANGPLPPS
Sequence of Serine/threonine-protein kinase MRCK alpha (Homo sapiens) (Q5VT25 whole entry): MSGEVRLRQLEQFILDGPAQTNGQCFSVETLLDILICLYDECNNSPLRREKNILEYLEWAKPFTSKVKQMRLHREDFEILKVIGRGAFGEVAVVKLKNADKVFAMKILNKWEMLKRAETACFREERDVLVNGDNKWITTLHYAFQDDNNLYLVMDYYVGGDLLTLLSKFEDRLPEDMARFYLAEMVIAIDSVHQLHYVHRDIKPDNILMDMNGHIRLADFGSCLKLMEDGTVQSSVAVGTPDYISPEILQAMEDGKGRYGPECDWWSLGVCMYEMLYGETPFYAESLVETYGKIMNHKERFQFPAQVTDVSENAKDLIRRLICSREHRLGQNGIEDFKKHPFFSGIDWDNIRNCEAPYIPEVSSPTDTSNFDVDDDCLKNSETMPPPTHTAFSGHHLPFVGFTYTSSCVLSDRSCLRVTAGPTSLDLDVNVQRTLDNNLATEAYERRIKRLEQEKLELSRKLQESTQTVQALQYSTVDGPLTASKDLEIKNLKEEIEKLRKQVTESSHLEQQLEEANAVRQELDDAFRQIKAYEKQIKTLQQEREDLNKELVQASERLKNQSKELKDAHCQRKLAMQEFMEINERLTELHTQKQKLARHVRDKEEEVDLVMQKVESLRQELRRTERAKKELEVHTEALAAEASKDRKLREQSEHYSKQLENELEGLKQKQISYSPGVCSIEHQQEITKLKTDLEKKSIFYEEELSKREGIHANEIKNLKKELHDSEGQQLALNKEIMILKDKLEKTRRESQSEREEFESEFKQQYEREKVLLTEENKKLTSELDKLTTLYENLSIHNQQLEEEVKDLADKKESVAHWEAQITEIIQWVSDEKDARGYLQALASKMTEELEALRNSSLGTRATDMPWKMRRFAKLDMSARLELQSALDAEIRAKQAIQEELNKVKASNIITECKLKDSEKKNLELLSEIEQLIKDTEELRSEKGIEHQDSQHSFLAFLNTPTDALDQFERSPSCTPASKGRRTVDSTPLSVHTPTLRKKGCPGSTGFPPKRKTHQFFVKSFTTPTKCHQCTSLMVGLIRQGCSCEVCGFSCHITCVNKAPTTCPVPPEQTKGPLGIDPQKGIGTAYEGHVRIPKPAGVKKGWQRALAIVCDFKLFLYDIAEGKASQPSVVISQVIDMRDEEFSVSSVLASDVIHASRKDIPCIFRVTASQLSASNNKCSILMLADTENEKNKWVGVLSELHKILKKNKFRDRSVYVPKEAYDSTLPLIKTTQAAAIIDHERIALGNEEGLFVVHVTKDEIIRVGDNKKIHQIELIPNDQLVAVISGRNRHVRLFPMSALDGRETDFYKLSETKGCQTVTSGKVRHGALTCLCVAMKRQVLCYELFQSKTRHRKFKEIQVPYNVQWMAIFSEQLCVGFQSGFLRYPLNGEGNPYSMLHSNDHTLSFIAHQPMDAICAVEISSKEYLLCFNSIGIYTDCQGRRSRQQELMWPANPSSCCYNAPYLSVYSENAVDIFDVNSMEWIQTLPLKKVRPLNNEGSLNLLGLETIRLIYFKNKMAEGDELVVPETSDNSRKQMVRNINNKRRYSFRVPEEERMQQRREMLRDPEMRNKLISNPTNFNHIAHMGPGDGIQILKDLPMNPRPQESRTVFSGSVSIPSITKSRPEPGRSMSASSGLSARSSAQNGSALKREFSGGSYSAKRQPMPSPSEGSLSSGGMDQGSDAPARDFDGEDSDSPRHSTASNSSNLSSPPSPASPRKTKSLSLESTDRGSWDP
Sequence of RAC-beta serine/threonine-protein kinase (Homo sapiens) (P31751 whole entry): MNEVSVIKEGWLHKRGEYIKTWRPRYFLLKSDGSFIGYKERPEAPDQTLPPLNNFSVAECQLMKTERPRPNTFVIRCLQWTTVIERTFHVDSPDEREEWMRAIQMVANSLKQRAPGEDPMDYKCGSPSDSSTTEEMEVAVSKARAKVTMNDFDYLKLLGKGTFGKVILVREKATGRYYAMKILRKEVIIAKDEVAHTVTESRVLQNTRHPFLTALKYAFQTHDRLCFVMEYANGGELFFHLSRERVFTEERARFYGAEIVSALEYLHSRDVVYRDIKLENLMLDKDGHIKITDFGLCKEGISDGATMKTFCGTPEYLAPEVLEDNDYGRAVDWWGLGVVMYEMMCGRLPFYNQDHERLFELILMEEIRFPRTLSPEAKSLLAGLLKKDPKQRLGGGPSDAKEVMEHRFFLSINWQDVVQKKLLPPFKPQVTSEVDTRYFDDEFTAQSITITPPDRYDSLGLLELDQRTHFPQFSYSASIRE

With `COC(=O)c1cncc(/C=C/c2c(C)cc(O)cc2C)c1`, the inhibition in assay [1] amounted to 1.01%; in assay [2], 0.52%; in assay [3] it was 1.09%; in assay [4] it was 1.16%; in assay [5], 1.47%; in assay [6] it was 1.17%. Also, the inhibition in assay [7] is 7.47%; in assay [8], 9.38%; in [9], 3.31%; in assay [10], 3.95%; in assay [11], -0.75%; in [12] it was 4.85%. Further, the inhibition in [13] was -0.09%; in assay [14] it was 0.48%; in [15], 3.93%; in assay [16] it was 4.33%; in assay [17], 2.57%; in assay [18], 3.67%. The inhibition in assay [19] amounted to 1.37%; in assay [20], 1.04%.
Take `CCCN1CCCC(c2ccc(Nc3nc(Nc4cc(F)ccc4C(N)=O)c4cc[nH]c4n3)c(OC)c2)C1` (stereo not given): the inhibition in assay [1] is 0.39%; in assay [2], 0.27%; in [3], 1.85%; in assay [4], 1.92%; in [5], 0.52%; in [6], 2.18%. Further, the inhibition in assay [7] turned out to be 5.66%; in assay [8], 25.3%; in assay [9], 3.88%; in assay [10] it was 16.6%; in [11], 1.76%; in assay [12], 17.9%. The inhibition in assay [13] is 1.55%; in assay [14], 13%; in [15] it was 4.88%; in assay [16] it was 5.31%; in [17], 1.64%; in assay [18], 7.01%. For the same molecule, the figures for the inhibition in assay [19] and in assay [20] were 1.93% and 4.24%, respectively.
For the molecule `Cc1nc(-c2ccccc2)n2nc(NCCCN3CCOCC3)ncc12`, the inhibition was determined as 0.61% in assay [1]; 0.11% in assay [2]; 0.45% in [3]; 2.03% in assay [4]; 0.57% in assay [5]; 4.13% in [6]. In addition, the inhibition in assay [7] was 3.41%; in assay [8] it was 0.49%; in assay [9] it was 5.84%; in assay [10], 2.44%; in [11], 6.14%; in assay [12], 2.64%. Besides, the inhibition in [13] was found to be 0.51%; in assay [14], 0.04%; in assay [15], 0.53%; in assay [16] it was 1.08%; in [17], 2.47%; in assay [18], 3.6%. For the same molecule, the results for the inhibition in assay [19] and in assay [20] were 1.34% and 2.24%, respectively.
On to `COc1cc2ncnc(Nc3ccc(C)c(O)c3)c2cc1OC`, for which the inhibition in assay [1] amounted to 0.49%; in [2], 0.96%; in [3], 1.99%; in [4] it was 1.77%; in assay [5], 1.98%; in assay [6], 1.76%. Besides, the inhibition was 6% in [7]; 5.91% in assay [8]; 4.99% in [9]; 7.5% in assay [10]; 0.29% in assay [11]; 0.79% in assay [12]. Further, the inhibition turned out to be 1.59% in assay [13]; 0.25% in assay [14]; 5.09% in [15]; 4.76% in assay [16]; 4.36% in [17]; 2.32% in assay [18]. The inhibition is 3.34% in [19] and 2.36% in assay [20].
Consider `Cc1ccc2c(-c3ccnc(Nc4cccc(C(F)(F)F)c4)n3)c(-c3ccccc3)nn2n1`, for which the inhibition in assay [1] turned out to be 0.89%; in assay [2], 1.19%; in assay [3] it was 0.8%; in [4], 2.31%; in assay [5], 0.73%; in [6], 4.19%. Besides, the inhibition in assay [7] is 2.15%; in assay [8], 2.48%; in assay [9], 10.5%; in assay [10] it was 3.2%; in assay [11], 1.06%; in assay [12] it was 5.98%. For the same molecule, the inhibition in assay [13] is 0.83%; in [14], 1.46%; in assay [15], -3.38%; in assay [16], -4.64%; in assay [17] it was 2.52%; in assay [18] it was 3.99%. In addition, the figures for the inhibition in [19] and in assay [20] were 2.1% and 2.71%, respectively.
In the case of `COc1ccc(-c2nn3ncccc3c2-c2ccnc(Nc3cccc(C(F)(F)F)c3)n2)cc1`, the inhibition is 0.68% in assay [1]; 0.72% in assay [2]; 1.23% in assay [3]; 1.84% in assay [4]; 0.37% in assay [5]; 1.95% in [6]. In addition, the inhibition in assay [7] was 3.32%; in [8], 2.16%; in [9] it was 5.25%; in [10] it was 1.87%; in assay [11], -3.04%; in assay [12], 1.22%. For the same molecule, the inhibition in assay [13] was 0.66%; in assay [14], -0.13%; in assay [15], 1.92%; in assay [16], -0.09%; in assay [17], 2.61%; in assay [18], 1.73%. Further, the figures for the inhibition in assay [19] and in assay [20] were 1.77% and 0.85%, respectively.
For `CN(C)C(=O)O[C@@H]1CN[C@@H](C#Cc2cc3ncnc(Nc4ccc(OCc5cccc(F)c5)c(Cl)c4)c3s2)C1`, the inhibition was -0.54% in assay [1]; -0.11% in [2]; 0% in assay [3]; -1.02% in [4]; -0.71% in [5]; 0.16% in assay [6]. The inhibition is 0.14% in assay [7]; -1.42% in [8]; -2.8% in assay [9]; 11.4% in assay [10]; 0.14% in [11]; 1.14% in assay [12]. Further, the inhibition in assay [13] was -0.75%; in assay [14], 0.85%; in [15] it was 0.39%; in assay [16] it was 2.9%; in [17], -1.34%; in assay [18], 2.41%. Also, the inhibition is 0.37% in assay [19] and 1.14% in assay [20].
